Over roughly 33,000 sequences, “E-score (-0.5 to 0.5)” has its median near -0.012; the highest 2% begin near 0.29. What follows is part of a selection rich in the highest values, with near analogues and random picks from the rest.
Target: T1, Ybr033w (UniProt P38073)
T1 sequence: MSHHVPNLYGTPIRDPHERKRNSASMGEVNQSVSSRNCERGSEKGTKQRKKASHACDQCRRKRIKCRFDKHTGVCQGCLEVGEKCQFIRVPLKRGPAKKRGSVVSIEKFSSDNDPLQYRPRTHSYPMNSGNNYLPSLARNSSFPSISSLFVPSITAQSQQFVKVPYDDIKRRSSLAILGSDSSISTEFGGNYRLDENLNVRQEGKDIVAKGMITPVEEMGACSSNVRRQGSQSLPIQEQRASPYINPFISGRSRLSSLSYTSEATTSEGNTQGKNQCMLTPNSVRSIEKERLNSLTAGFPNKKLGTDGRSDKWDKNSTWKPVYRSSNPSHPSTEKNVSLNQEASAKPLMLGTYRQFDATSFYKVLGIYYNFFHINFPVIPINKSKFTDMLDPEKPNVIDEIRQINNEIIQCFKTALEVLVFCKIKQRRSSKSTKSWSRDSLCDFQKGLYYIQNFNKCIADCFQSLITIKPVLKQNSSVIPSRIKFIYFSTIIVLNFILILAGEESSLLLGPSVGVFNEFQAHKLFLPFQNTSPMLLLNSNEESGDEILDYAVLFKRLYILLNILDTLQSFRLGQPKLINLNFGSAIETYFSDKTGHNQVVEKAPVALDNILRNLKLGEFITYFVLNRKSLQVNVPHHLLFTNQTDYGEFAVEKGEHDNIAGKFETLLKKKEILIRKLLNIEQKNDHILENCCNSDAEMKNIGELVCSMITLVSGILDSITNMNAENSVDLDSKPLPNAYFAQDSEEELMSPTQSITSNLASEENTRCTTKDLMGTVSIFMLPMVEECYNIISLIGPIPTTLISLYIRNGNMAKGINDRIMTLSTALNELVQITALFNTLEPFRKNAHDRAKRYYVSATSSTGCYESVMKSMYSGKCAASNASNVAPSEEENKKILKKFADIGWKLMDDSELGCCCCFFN
Assay: PBM E-score (8-mer binding enrichment) (E-score (-0.5 to 0.5)); higher = stronger / more preferred TF binding
Conditions: protein concentration: 200 nM; construct: GST-full length
Method: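 Universal 'all 10-mer' protein binding microarrays (Agilent AMADID 015681) probed with GST-tagged S. cerevisiae TFs (full-length or DBD) made by in vitro transcription/translation (PURExpress), about 100-200 nM. Bound TF was detected with fluorescent anti-GST. Each ungapped 8-mer (which stands for itself and its reverse complement) is scored by the PBM enrichment score (E-score), a modified Wilcoxon-Mann-Whitney statistic from -0.5 to +0.5, computed with the Universal PBM Analysis Suite. Scale: above 0.35 generally sequence-specific binding.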

Row | Sequence | PBM E-score
1 | CATCGAGC | -0.0235
2 | AAATTTAT | 0.228
3 | CTTATTAC | 0.115
4 | ATGGAACA | 0.182
5 | CATATAAA | 0.174
6 | CTGGATAC | -0.107
7 | AATGATTC | 0.306
8 | AATTTACT | 0.311
9 | GATTTTCA | 0.205
10 | GGAAAACA | 0.17
11 | TACAAGCA | 0.189
12 | TAAGTGAA | 0.293
13 | AATATAAG | 0.295
14 | GTCTGACA | 0.00461
15 | ACTACTAC | 0.153
16 | AACATTAA | 0.224
17 | ACCGACCT | -0.172
18 | AGGATTTA | 0.228
19 | TAATTTCA | 0.289
20 | TTGTTAAA | 0.0557
21 | AAATAGAC | 0.101
22 | GAAATAAA | 0.247

Row | Sequence | PBM E-score
23 | CCTACCAC | -0.155
24 | AGGGGAAG | -0.272
25 | ACACCGTC | -0.0477
26 | CTCACGGC | -0.261
27 | ATCACAAG | 0.107
28 | GTAATTAA | 0.105
29 | ACTAAATA | 0.322
30 | CTTCATCC | -0.0751
31 | GCACTTCC | -0.149
32 | AACAACTC | 0.0616
33 | ACAATTAT | 0.328
34 | GGAAAACC | -0.11
35 | GGGGAAAA | 0.208
36 | GAGAGATC | -0.00339
37 | CACAATTC | 0.16
38 | GAATATAC | 0.141
39 | GAAAAACC | 0.386
40 | GCAAAATA | 0.287
41 | TGATATAA | 0.179
42 | AACAAAAT | 0.291
43 | GTATGATA | 0.234
44 | TGGATCAA | 0.377

Row | Sequence | PBM E-score
45 | AAAGGAAC | 0.163
46 | GGGAACAC | 0.0998
47 | GAATATCC | 0.227
48 | AGCCAATA | -0.0344
49 | AGTCGACT | 0.204
50 | CAGTTATA | 0.074
51 | ACTATTAC | 0.134
52 | CAAATATG | 0.0991
53 | AATTAAGA | 0.171
54 | ACGGGTGG | -0.171
55 | CGGGGTAG | -0.177
56 | GTTATTAA | 0.229
57 | GAAGGCTA | 0.0975
58 | AAATTCAA | 0.288
59 | GGATAAAA | 0.397
60 | AAACCAAT | 0.272
61 | ACTTGATG | 0.218
62 | AGCCCTGG | -0.252
63 | ATACAATC | 0.0522
64 | AAGTTTAA | 0.139
65 | AGTACAAG | 0.0813
66 | AAGCGACG | -0.285

Row | Sequence | PBM E-score
67 | ATGGGAAA | 0.0136
68 | AATGATAA | 0.192
69 | CAAATCCG | 0.0419
70 | AATCGTCA | -0.0213
71 | AACAGTAA | 0.173
72 | ATATTCAA | 0.3
73 | ACAGAAAT | 0.137
74 | CGCAAATC | -0.0144
75 | TATAATAA | 0.318
76 | CCTCCAGG | -0.322
77 | GTACCGAC | -0.275
78 | AGTGAAAA | 0.183
79 | CCGGAAGG | 0.0448
80 | GAGTAGTA | 0.163
81 | CCCATCCC | -0.23
82 | AGTACAAA | 0.114
83 | TTAAATAA | 0.264
84 | AGGCTCAT | -0.0489
85 | AAATAATG | 0.227
86 | CGGGGAAA | 0.212

Reference: the supplement of paper PMC3334620
